Source: PubChem BioAssay AID463173 (ICCB-Longwood Screening Facility, Harvard Medical School, 2010)
Hit rate of the full screen: of about 52,000 compounds, about 1,700 (3.3%) were called active. Only a selection was taken, and actives are over-represented in it overall. Values without a mark were called inactive. Rule as the data show it: active = survival mostly below about 52% (no sharp cut-off); inactive = mostly above about 56%.

tested on: Wild type; assay: S. aureus survival, RN4220 and DeltatarO strains – OD600, teichoic acid synthesis inhibitors, primary screen (AID 463173); settings: S. aureus RN4220 wild type/DeltatarO growth, OD600, 18 h, stronger effect = lower value, screened at 18.75 µg/mL (by protocol)

Which survival does the source give for COc1ccc(C)cc1S(=O)(=O)Nc1cccc(-c2ccc(N3CCCC3)nn2)c1 here?
Its survival is 77%.

How did the survival turn out when CCn1c(=O)c2cc(C(=O)NCCCN3CCN(C)CC3)sc2c2ccccc21 was run?
The survival was 124%.

Cc1ccc(-n2c(SCc3ccccc3F)nc3[nH]ncc3c2=O)cc1C was tested. Which survival did it give?
The survival was 80%.

With Cc1ccc(C)c(CSc2nnc(C)n3c2cc2sccc23)c1 as the molecule, how does the survival read?
The survival was 65%.

How did the survival turn out when CCc1ccc(N2CCn3c2nc2c3c(=O)n(C/C=C/c3ccccc3)c(=O)n2C)cc1 was run?
Its survival is 79%.

For Cc1cccc(C(=O)Nc2ccc(N3CCN(c4ccc(F)cc4)CC3)c(C(=O)O)c2)c1, which survival is on record?
The survival was 63%.

How did the survival turn out when COc1ccc(-c2nc(C)c(CCNS(=O)(=O)c3cc(Cl)ccc3Cl)s2)cc1 was run?
The survival was 87%.

Which survival does the source give for O=C(O)c1c(-c2ccccc2)oc2ccc(OCc3ccc(Cl)c(Cl)c3)cc12 here?
Its survival is 0% (active).

Which survival does the source give for S=c1n(-c2ccccc2)cnn1CN1CCCCC1 here?
Its survival is 96%.

How did the survival turn out when CCOc1ccc(-c2ncnn2-c2sc3c(c2C#N)CCCCC3)cc1 was run?
Its survival is 3% (active).

For Fc1ccc(-c2cc(C(F)(F)F)nc(NCc3ccccc3)n2)cc1, which survival is on record?
The survival was 93%.

With COc1ccc(S(=O)(=O)NCCc2cn3ccsc3n2)cc1OC as the molecule, how does the survival read?
The survival was -3% (active).

How did the survival turn out when Cc1ccc2c(c1)C(=O)C(=O)N2Cc1ccc(OCCC(C)C)cc1 was run?
The survival was 79%.

Which survival does the source give for COc1ccc(CNC(=O)CCc2c(C)nc3nc(CNC(=O)OC(C)(C)C)nn3c2C)cc1 here?
The survival was 77%.

With CCOC(=O)c1cnc2ccc(OC)cc2c1Nc1cccc(C(C)=O)c1 as the molecule, how does the survival read?
The survival was 2% (active).

Which survival does the source give for COc1ccc2c(c1)c1c(c(=O)n(-c3cccc(Cl)c3)c(=O)n1CC(=O)N1CCCC1)n2C here?
Its survival is 73%.

How did the survival turn out when CCOC(=O)CSc1nc2ccc(NC(=O)c3cccc(F)c3)cc2s1 was run?
Its survival is 87%.

For CCN1CCN(c2cc(C)c3cc(NC(=O)c4ccc(OC)c(OC)c4)ccc3n2)CC1, which survival is on record?
The survival was 65%.

For CC(C)c1ccc(NS(=O)(=O)c2ccc3[nH]cc(C(=O)NC4CCCCC4)c(=O)c3c2)cc1, which survival is on record?
The survival was 13%.

CCc1nc2c(cnn2-c2ccc(C)cc2)c(=O)n1Cc1ccccc1 was tested. Which survival did it give?
Its survival is 22%.

How did the survival turn out when O=C(c1cccs1)c1cn(CCOc2ccccc2F)c2ccccc12 was run?
Its survival is 75%.

Cc1n[nH]c(=S)n1CC(=O)N1c2ccccc2CCc2ccccc21 was tested. Which survival did it give?
Its survival is 102%.

For CC(C)NC(=O)CSc1nc2ccccc2nc1N1CCCCC1, which survival is on record?
Its survival is -28% (active).

How did the survival turn out when CC(=O)Nc1ccc(C(=O)Nc2ccc3c(c2)N(C2CCCC2)C(=O)c2ccccc2S3)cc1 was run?
Its survival is -6% (active).

COc1ccc(CNC(=O)c2ccc3c(c2)N(C)C(=O)C2CCCCN32)cc1OC (centres undefined) was tested. Which survival did it give?
Its survival is 59%.

Which survival does the source give for Cc1cc(C)cc(-n2ccn(CC(=O)Nc3ccccc3F)c(=O)c2=O)c1 here?
Its survival is 82%.

With O=C(CN1C(=O)C2(SCC(=O)N2c2ccc(F)c(F)c2)c2ccccc21)Nc1cccc(Cl)c1 (centres undefined) as the molecule, how does the survival read?
The survival was 68%.

For COCCCNS(=O)(=O)c1cc(-c2onc(C)c2C)ccc1OC, which survival is on record?
Its survival is 111%.

Which survival does the source give for CS(=O)(=O)NCC(c1ccco1)N1CCN(c2ccccc2)CC1 (centres undefined) here?
The survival was 83%.

Cc1ccc(C)c(NC(=O)c2nnn(CC(=O)Nc3cccc(C)c3C)c2N)c1 was tested. Which survival did it give?
The survival was 88%.

CCN(CC)c1ccc(NC(=O)c2cnc3c(-c4ccccc4)c(C)nn3c2C)c(C)c1 was tested. Which survival did it give?
The survival was 85%.

COc1ccc(C(CC(=O)Nc2cc(OC)c(OC)c(OC)c2)N2Cc3ccccc3C2=O)cc1 (centres undefined) was tested. Which survival did it give?
The survival was 65%.

Which survival does the source give for Cc1ccc(N2CCN(c3nc4ccc(C(=O)c5ccccc5)cc4n4cnnc34)CC2)c(C)c1 here?
The survival was 72%.

How did the survival turn out when Cc1ccccc1Cn1cnc2ccccc21 was run?
The survival was 116%.

How did the survival turn out when CCn1cnc2cc(NCc3ccc(N(C)C)cc3)ccc21 was run?
Its survival is 94%.

How did the survival turn out when O=C(CCS(=O)(=O)c1cc2c(cc1Cl)NC(=O)CO2)NCc1ccccc1Cl was run?
Its survival is 88%.

With Cc1ccc(C(NC(=O)Cc2cccs2)C(=O)Nc2ccc(C(C)C)cc2)cc1 (centres undefined) as the molecule, how does the survival read?
The survival was 82%.

CCOC(=O)c1ccc(NC(=O)c2ccc(-c3cccc(Cl)c3C)o2)cc1 was tested. Which survival did it give?
The survival was 59%.

How did the survival turn out when Cc1c(C(=O)O)oc2c1-c1nn(Cc3ccc(Cl)cc3)cc1CC2 was run?
The survival was 77%.

How did the survival turn out when COc1cccc(NC(=O)N(Cc2cn(C)c3ccccc23)C2CCCCC2)c1 was run?
Its survival is 0% (active).

How did the survival turn out when Cc1ccc(F)cc1NC(=O)c1ccc(Cn2nc(N3CCN(c4ccccc4)CC3)ccc2=O)o1 was run?
Its survival is 127%.

For Cc1ccccc1N1CC(c2nc3ccccc3n2CCC2CCCCC2)CC1=O (centres undefined), which survival is on record?
Its survival is 12% (active).

How did the survival turn out when Cc1nc(-c2ccccc2)sc1-c1ccc(SCC(=O)Nc2cccc(C(F)(F)F)c2)nn1 was run?
Its survival is 67%.

Cc1cccc(-n2c(Cc3ccccc3)nnc2SCc2nc(-c3cccs3)no2)c1 was tested. Which survival did it give?
Its survival is 63%.

Which survival does the source give for Cc1cnc2c(c1SCC(=O)N(C)c1ccccc1)c(=O)n(C)c(=O)n2C here?
The survival was 100%.

How did the survival turn out when Cc1ccccc1NC(=O)CSc1ncc2c(n1)-c1ccccc1N(C)S2(=O)=O was run?
Its survival is 99%.

How did the survival turn out when CC(C)OC(=O)C1=C(N)OC2=C(C(=O)CCC2)C1c1ccccc1F (centres undefined) was run?
The survival was 114%.

For Cc1ccccc1OCCCn1c(CCNC(=O)C2CCCCC2)nc2ccccc21, which survival is on record?
The survival was 65%.

How did the survival turn out when CCC(Oc1ccc(F)cc1)C(=O)Nc1nc(-c2ccc(F)cc2)ns1 (centres undefined) was run?
The survival was -1% (active).

How did the survival turn out when Cc1c(C(=O)OCc2ccccc2)[nH]c2c1C(=O)CC(c1ccc(Cl)cc1)C2 (centres undefined) was run?
Its survival is 99%.

For CCOc1ccccc1C(=O)N1CCc2cc(OC)c(OC)cc2C1COc1ccc2c(C)cc(=O)oc2c1 (centres undefined), which survival is on record?
The survival was 76%.

With Cc1ccc(C)c(N2CCN(S(=O)(=O)c3ccc4[nH]c5c(c4c3)CCCCC5)CC2)c1 as the molecule, how does the survival read?
The survival was 89%.

For O=C1NC(=O)C(Nc2cccc3ccccc23)S1 (centres undefined), which survival is on record?
The survival was 104%.

With CC(C)OCCCNc1ncnc2sc3c(c12)CCCC3 as the molecule, how does the survival read?
Its survival is 79%.

How did the survival turn out when CCC(C)NC(=O)Cn1c(=O)n(-c2ccc(OC)c(OC)c2)c(=O)c2ccccc21 (centres undefined) was run?
The survival was 87%.

O=C(CSc1nnc(NC(=O)Nc2ccccc2)s1)Nc1cccc(F)c1 was tested. Which survival did it give?
The survival was 75%.

How did the survival turn out when Cc1ccc(C2C=C(c3ccccc3)Nc3nc(NS(=O)(=O)c4ccccc4)nn32)cc1 (centres undefined) was run?
The survival was 83%.

For CCOC(=O)Cn1c(=O)n(CC2CCCO2)c2nc(-c3ccc(OCC)cc3)nc(C(N)=O)c21 (centres undefined), which survival is on record?
The survival was -4% (active).

How did the survival turn out when CC(C)C(=O)Nc1nnc(SCc2cc(=O)n3ccccc3n2)s1 was run?
Its survival is 117%.

How did the survival turn out when Fc1ccc(Nc2ncnc3onc(-c4cccc(Cl)c4)c23)c(F)c1 was run?
Its survival is 79%.

How did the survival turn out when Cc1ccc2nc(N3CCC(C(=O)N4CCN(c5cccc(C)c5C)CC4)CC3)[nH]c2c1 was run?
The survival was 76%.

COc1cccc(OCc2nc3ccccc3n2CCOc2ccccc2)c1 was tested. Which survival did it give?
The survival was 74%.

Which survival does the source give for O=S(=O)(c1ccc2nc(N3CCN(c4ccccc4)CC3)ccc2c1)N1CCCCC1 here?
Its survival is 1% (active).

CC1=CC(C)(C)N(C(=O)Cc2ccccc2)c2ccccc21 was tested. Which survival did it give?
Its survival is 126%.

With CNC(=O)Nc1ccc2nc(C)sc2c1 as the molecule, how does the survival read?
Its survival is 112%.

With COc1ccc(-c2noc(CSc3nc4ccc(C)cc4[nH]3)n2)cc1 as the molecule, how does the survival read?
The survival was 47%.

Which survival does the source give for COC(=O)Cn1c(SCCOc2ccccc2Cl)nc2ccccc21 here?
Its survival is 81%.

How did the survival turn out when COc1cc2oc(=O)c(CC(=O)N3CCCCC3)c(C)c2cc1Cl was run?
The survival was 84%.

Cc1ccccc1Nc1c(-c2ccc(N3CCOCC3)cc2)nc2cccc(C)n12 was tested. Which survival did it give?
The survival was 59%.

CCOC(=O)c1cnc2cc(C(F)(F)F)ccc2c1Nc1cc(C)ccc1OC was tested. Which survival did it give?
The survival was 67%.

With Cc1cc(C)c(/C=C/c2onc(C)c2S(=O)(=O)N2CCC(C(=O)NCc3ccccc3Cl)CC2)c(C)c1 as the molecule, how does the survival read?
Its survival is 72%.

O=C(Cn1nnc2sc3c(c2c1=O)CCCC3)Nc1ccc(F)c(Cl)c1 was tested. Which survival did it give?
The survival was 33%.

Which survival does the source give for Cc1cccc(Cn2cccc2CNS(=O)(=O)c2ccccc2F)c1 here?
Its survival is -4% (active).

For Cc1cc(C(F)F)n2ncc(C(=O)NCc3ccccc3)c2n1, which survival is on record?
Its survival is 108%.

Clc1ccc(CCNC(c2cccc(Cl)c2)c2nnc(-c3ccccc3)o2)cc1 (centres undefined) was tested. Which survival did it give?
Its survival is 5% (active).

Which survival does the source give for Cc1nc2nc(NCc3cccc(Br)c3)[nH]n2c(=O)c1Cc1ccccc1 here?
Its survival is 68%.

For COc1ccc(CNC(=O)c2cc3c(=O)n(Cc4cccs4)ccc3nc2C)cc1, which survival is on record?
The survival was 10% (active).

Which survival does the source give for COc1cccc(NC(=O)CC2C(=O)OCCN2Cc2ccccc2)c1 (centres undefined) here?
The survival was 161%.

For CN(C)S(=O)(=O)c1ccc2c(c1)N(CC(=O)Nc1ccc(OC(F)(F)F)cc1)C(=O)CS2, which survival is on record?
Its survival is 71%.

How did the survival turn out when CCOC(=O)c1c(-c2ccccc2)csc1NC(=O)c1cc(-c2ccc(Cl)cc2)on1 was run?
Its survival is 85%.

How did the survival turn out when CCN(CC)c1nc2c(S(=O)(=O)c3ccccc3)nnn2c2ccc(Cl)cc12 was run?
Its survival is 9% (active).

COc1cc2c(cc1NC(=O)C(C)Oc1ccccc1)oc1ccccc12 (centres undefined) was tested. Which survival did it give?
The survival was 1% (active).

Which survival does the source give for CNS(=O)(=O)c1cn(CC(=O)N2CCN(c3ccc(C(C)=O)cc3)CC2)cc1S(=O)(=O)NC here?
Its survival is 10% (active).

For Cc1ccc(Cl)cc1-n1c(=O)c2sc3ccccc3c2n(Cc2ccccc2)c1=O, which survival is on record?
Its survival is 77%.

For COc1ccc(C2=NN(C(C)=O)C(c3cn(-c4ccccc4)nc3-c3cccs3)C2)cc1 (centres undefined), which survival is on record?
Its survival is 127%.

Which survival does the source give for Cc1ccc(-c2nc(N3CCN(c4ccccc4Cl)CC3)c3ccccc3n2)cc1 here?
The survival was 62%.

For COc1ccc(Nc2nc(N)nc(CSc3nc4cc(OC)ccc4s3)n2)cc1, which survival is on record?
Its survival is 8% (active).

With COc1ccc(CNC(=O)c2ccc(-c3nc(CSc4ccccc4)c(C)o3)cc2)c(OC)c1 as the molecule, how does the survival read?
The survival was 100%.

For N=c1nc(N)nc2n1NC(c1ccc(F)cc1)=CS2, which survival is on record?
The survival was 108%.
